# Screening results (PubChem BioAssay)
# The list is not random: actives were taken first. Their share in the collection is about 5%.
# UCHL1 block: blocks human UCHL1 ubiquitin-rhodamine cleavage. purified UCHL1, Ub-rhodamine cleavage fluorescence. inhibition, % at 20 µM. 0.2% of 47,000 active. AID 1645859
# USP10 block: human USP10 deubiquitinase inhibition. inhibition, % at 20 µM. purified USP10, Ub-rhodamine fluorescence, 60 min. Q14694. 1.1% of 47,000 active
# USP8 inh: inhibitors of human USP8 deubiquitinase. purified USP8, Ub-rhodamine cleavage fluorescence, 30 min. inhibition, % at 20 µM. 4.2% of 47,000 active. AID 1645853
# USP7 inh: blocks human USP7 ubiquitin-rhodamine cleavage. Q93009. purified USP7, Ub-rhodamine cleavage fluorescence. inhibition, % at 20 µM. 0.3% of 47,000 active. AID 1645854
# * hit, by the source's call. Rule as the data show it: active = inhibition above about 30%; inactive = the rest.
SMILES,UCHL1 block,USP10 block,USP8 inh,USP7 inh
C/C=C1/CN2CC[C@]34C(=C(C(=O)OC)[C@H]1C[C@H]23)Nc1c(O)cccc14,-4,-4,86*,-1
COc1c2c(c(O)c3c1C(=O)c1c(cc(O)c(C)c1O)C3=O)-c1c(cc3c(c1O)C(=O)OC3O)CC2 (stereo not drawn),69*,75*,72*,55*
COC(=O)[C@]1(O)O[C@@]2(C(=O)OC)c3c(oc4cc(C)cc(O)c4c3=O)[C@H]3c4c(oc5cc(C)cc(O)c5c4=O)C[C@H]1[C@H]32,-21,-7,-157,-22
CN(C)[C@H]1C(=O)C(C(N)=O)=C(O)C2(O)C(=O)C3=C(O)c4c(O)cccc4C(C)(O)C3C(O)C12 (stereo partly drawn),43*,-8,-94,5
Cc1ccc(C2SCC(=O)Nc3c2c(=O)[nH]n3C2CCCCC2)cc1 (stereo not drawn),1,20,88*,23
Cc1n[nH]c(C)c1CC(=O)N1C[C@@H](O)[C@H](N2CCC(F)(F)CC2)C1,2,1,4,8
O=C(NCC1CCC1)C1=NOC2(CCNC2)C1 (stereo not drawn),-2,-3,-41,-3
COc1cc2c3c(c4cc(OC)c(OC)cc4c2cc1OC)CN1CCC[C@@H]1C3,-6,-2,-29,-7
c1cc(-c2nccc(CN3CCCC4(CCCCC4)C3)n2)ccn1,1,0,37*,-1
Cc1nc2ccccn2c1CC(=O)N1C[C@@H](O)[C@H](N2CCOCC2)C1,-1,-10,-60,0
C=C/C(=C/C(=O)C[C@H](C)C[C@@H](C)CC[C@H](O)[C@H](C)C(=O)CC(O)[C@H](C)[C@@H](C)OC(=O)C[C@@H](O)C1=C(C)C(=O)OC1=O)CC (stereo partly drawn),92*,81*,77*,77*
O=C1CSC(c2ccc3c(c2)OCO3)c2c(n(C3CCCCCC3)[nH]c2=O)N1 (stereo not drawn),4,24,83*,16
COc1cccc2c1NC(=O)C21CCN(C(=O)Nc2cccc3ccccc23)CC1,20,3,97*,-19
O=C(CN1CC=C(c2ccccc2)CC1)Nc1ccc2c(c1)OCO2,2,-2,8,3
COc1ccc(C2c3cccn3-c3ccccc3CN2C(=O)CCC(=O)NC2CC2)cc1 (stereo not drawn),1,-3,1,-4
COc1ccc(C2SCC(=O)Nc3c2c(=O)[nH]n3C2CCCCCC2)cc1OC (stereo not drawn),-3,1,-4,1
CCOc1ccc(C2SCC(=O)Nc3c2c(=O)[nH]n3C2CCCCC2)cc1 (stereo not drawn),1,10,88*,18
CC(C)=CCCC1(C)C=Cc2c(O)c3c(c(CC=C(C)C)c2O1)O[C@]12C(=C[C@@H]4CC1C(C)(C)O[C@@]2(C/C=C(/C)C(=O)O)C4=O)C3=O (stereo partly drawn),64*,75*,70*,84*
CN1CC(C(=O)NCCc2ccccn2)C2(CCOCC2)C1 (stereo not drawn),-2,2,1,3
Oc1ccc2ccccc2c1CN1CC=C(c2ccccc2)CC1,-1,0,35*,8
O=C(Nc1ccncc1)N1CCC2(CC1)C(=O)Nc1c(Oc3ccccc3)cccc12,3,-1,-307,-14
COC1=C(C2=C(OC)C(=O)c3cc4c(c(O)c3C2=O)C(=O)OC(C)C4)C(=O)c2c(cc3c(c2O)C(=O)OC(C)C3)C1=O (stereo not drawn),40*,-9,-27,-67
N#Cc1ccc(COC(=O)C(O)(c2ccccc2)c2ccccc2)cc1,6,6,5,-106
Cc1cc(CN2C[C@H](Oc3ccccn3)[C@H]3OCCC[C@H]32)no1,-3,-6,-94,-3
